An excerpt weighted towards active compounds, which were near 19% of everything screened.
KB-3-1 tox: qHTS assay for MDR1-selective chemotherapeutics: Primary screen using the parental adenocarcinoma cell KB-3-1 | AID 1347075, 2019 | 400,000 compounds, 1.4% hits | KB-3-1 viability, CellTiter-Glo ATP luminescence, 72 h | Potency, µM (titrated, usually from 46.1 µM), usual class: cytotoxic; further: nearly all actives have a fitted effect of over 60% in size
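KB-3-1 parental drug-naive adenocarcinoma cells in DMEM/10% FBS, incubated 72 h at 37 C with pin-transferred compounds across a concentration series. Viability by CellTiter-Glo luminescence; concentration-response curves fitted after normalization.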
DT40 TDP1 no CPT: qHTS for Inhibitors of human tyrosyl-DNA phosphodiesterase 1 (TDP1): qHTS in cells in absence of CPT; DT40 Tdp1-/- hTDP1 cells, no CPT, ATP luminescence, 48 h; Potency, µM (titrated, usually from 46.2 µM), inactives show at the top dose activity change, negative = growth inhibition, actives largely listed as inhibitors; 420,000 compounds, 15% hits; AID 686978, 2013; further: nearly all actives have a fitted effect of over 55% in size
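A cellular qHTS used chicken DT40 cells lacking endogenous Tdp1 but carrying stably transfected human TDP1. Compounds were applied without camptothecin, and cell growth kinetics were judged by ATP-dependent luminescence after ≥48 hr.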
DT40 TDP1 CPT: qHTS for Inhibitors of human tyrosyl-DNA phosphodiesterase 1 (TDP1): qHTS in cells in presence of CPT; chicken DT40 Tdp1-/-;hTDP1 cells + 20 nM CPT, ATP luminescence, 48 h; Potency, µM (doses to about 46.2 µM), for the others: at the highest dose activity change, negative = growth inhibition, hits mostly inhibitors; 420,000 compounds, 12% hits; further: nearly all actives have a fitted effect of over 55% in size
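Chicken DT40 Tdp1-/- cells complemented with human TDP1, 400 cells/well, exposed to compounds plus 20 nM camptothecin for at least 48 h at 37 C; viability read as ATP content by CellTiter-Glo luminescence.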
HT1080 IDH1KD tx: qHTS for induction of synthetic lethality in tumor cells producing 2HG: qHTS for the HT-1080-IDH1KD cell line; HT-1080 IDH1 knockdown viability, ATP luminescence, 48 h; Potency, µM (highest dose often 46.1 µM), for inactives: at the top dose activity, negative = toxicity, most hits filed as cytotoxic; 360,000 compounds, 2% hits; AID 686971, 2013;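 further: 0% = DMSO wells and -100% = cell-free medium wells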
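HT-1080-IDH1KD cells (IDH1 knocked down), 750/well in RPMI with 5% FBS, treated with compound 48 h at 37 degrees C. Viability by CellTiter-Glo luminescence, normalised to DMSO and no-cell wells; concentration-response curves classed.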
KB-V1 MDR tox: qHTS assay for MDR1-selective chemotherapeutics: Primary screen using the drug-selected MDR subline cells KB-V1 | AID 1347076, 2019 | Potency, µM (highest dose often 46.1 µM), hits mostly cytotoxic | KB-V1 MDR cells viability, CellTiter-Glo, 72 h | 400,000 compounds, 3.4% hits; further: nearly all actives have a fitted effect of over 60% in size
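Cells of the MDR subline KB-V1 are plated, dosed with compound at multiple concentrations, and incubated 72 h at 37 degrees C; CellTiter-Glo is then added and luminescence read after 10 min.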
HT1080-NT tox: qHTS for induction of synthetic lethality in tumor cells producing 2HG: qHTS for the HT-1080-NT fibrosarcoma cell line; HT-1080-NT fibrosarcoma viability, CellTiter-Glo ATP luminescence, 48 h; Potency, µM (titrated, usually from 46.1 µM), without a hit: at the highest dose activity, negative = less viability, most hits filed as cytotoxic; 360,000 compounds, 1.6% hits;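 further: NT is the 2HG producing partner of a matched IDH1 knockdown line; 0% = DMSO-treated cells and -100% = media-only wells without cells; nearly all actives have a fitted effect of over 55% in size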
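Viability by CellTiter-Glo luminescence after 48 h compound exposure at 37C of HT-1080-NT cells (750/well, RPMI, 5% FBS). % activity scaled between DMSO wells and medium-only wells, then curve-fitted and categorized by curve class.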
* = called active by the depositor; i = inactive; ? = inconclusive; . = not tested or not shown. The call rests on the fitted dose curve; in most records, active means well fitted curve in the direction sought with a large enough effect; inconclusive means small, poorly fitted or top-dose-only effect, or another doubt; inactive means no such curve, though single readings can be large; an effect the other way counts as inactive or inconclusive. Unless noted, on the % scale 0 is the no-effect control and ±100 the full control effect; potency means the concentration at half of the fitted maximal effect.

SMILES | KB-3-1 tox | DT40 TDP1 no CPT | DT40 TDP1 CPT | HT1080 IDH1KD tx | KB-V1 MDR tox | HT1080-NT tox
CCOC(=O)c1c(NC(=O)CCN2CCOCC2)sc2c1CC(C)(C)OC2 | i | ? | 3% | -6% | 16µM* | 3%
COc1ccc(CN2C(=O)C(CC(=O)NCc3cccc4ccccc34)CC(C(=O)N(C(C)C)C(C)C)=C2C)cc1 (configuration not stated) | ? | ? | ? | ? | i | ?
COc1ccc2[nH]cc(C(=O)CCl)c2c1 | 12µM* | 4.1µM* | 3.3µM* | 7.3µM* | ? | 5.8µM*
c1csc(-c2nnc(-c3ccc(N4CCOCC4)cc3)o2)c1 | i | ? | ? | 7% | i | 9%
Cc1nc(Nc2cccc(O)c2)c2oc3ccccc3c2n1 | i | 13µM* | ? | -5% | i | 6%
O=C(N/N=C\c1cc2c(cc1Cl)OCO2)c1cccs1 | i | ? | ? | -1% | i | 0%
O=C(Nc1cccc(F)c1)N1CCCC2(CCN(C(=O)c3ccncc3)CC2)C1 | . | 0.15µM* | 0.13µM* | . | . | .
COc1ccccc1NC(=O)C1CCCN(S(=O)(=O)c2ccc3c(c2)CC(C)N3C(C)=O)C1 (configuration not stated) | i | 7.3µM* | ? | -14% | i | -1%
O=S(=O)(NCCC1=CCCCC1)c1cccc(Br)c1 | i | 18µM* | ? | -21% | ? | -9%
CCOC(=O)N1CCC(NC(=O)c2cc3c(-c4cccc(OC)c4)nn(C)c3s2)CC1 | i | ? | 23µM* | -2% | ? | -1%
CC(C)n1cc(/C=N/Nc2ccc(C(=O)O)cc2)c2ccccc21 | i | 2% | 0% | -17% | i | -10%
CSc1cccc(NC(=O)C2CCCN(c3ncnc4c3nc3n4CCCCC3)C2)c1 (configuration not stated) | ? | 15µM* | ? | 5% | 15µM* | 2%
CCN(CC)c1ccc(/C=N/NC(=O)c2cc3ccccc3[nH]2)cc1 | i | ? | ? | ? | i | -28%
COc1ccc2c(Sc3ccc(C)cc3)c(C(=O)NCc3ccc(F)cc3)[nH]c2c1 | i | ? | ? | . | i | .
O=C(CCCNS(=O)(=O)c1ccc(Cl)c(Cl)c1)NCCc1ccccn1 | i | -21% | ? | -1% | i | 4%
Cc1nc(SCC(=O)N2CCC(Cc3ccccc3)CC2)[nH]c(=O)c1C | i | 23µM* | 16µM* | -11% | i | 1%
Cc1ccccc1CC1(CO)CCCN(C(=O)c2cccc(Cl)c2)C1 (configuration not stated) | i | ? | -74% | -1% | ? | 10%
S=C1NC[C@H](Cc2cccc3ccccc23)N1CC1CCCCC1 | i | 23µM* | ? | -10% | i | -9%
CC1CN(C(=O)c2cccn(Cc3c(Cl)cccc3Cl)c2=O)CC(C)O1 (configuration not stated) | i | -18% | -9% | 1% | i | 3%
Cc1ccc(-c2noc(-c3ccccc3NC(=O)C3CC(=O)N(c4ccc(C)cc4)C3)n2)cc1 (configuration not stated) | i | -18% | -14% | . | i | .
COc1ccc(CN2C(=O)C(C)N(C(=O)c3c(F)cccc3F)c3ccccc32)cc1 (configuration not stated) | i | 8.2µM* | 13µM* | 4% | i | -2%
COc1ccc(OC)c(-c2nnc3n2N=C(c2ccc(OC)c(OCC4CC4)c2)CS3)c1 | 0.92µM* | . | . | . | 4.6µM* | .
CCN(CCCNC(=O)C1CCC(=O)N1Cc1ccc(C)cc1)c1cccc(C)c1 (configuration not stated) | i | 23µM* | 13µM* | -2% | i | -4%
CC(=O)c1ccc(NS(=O)(=O)c2ccc(C)cc2)cc1 | i | -5% | -15% | -2% | i | -6%
Cc1ccc(S(=O)(=O)N2CCN(C(=O)COC(=O)Cc3cccc(C(F)(F)F)c3)CC2)c(C)c1 | i | ? | -29% | 0% | i | 5%
SMILES | KB-3-1 tox | DT40 TDP1 no CPT | DT40 TDP1 CPT | HT1080 IDH1KD tx | KB-V1 MDR tox | HT1080-NT tox
CC(C)(C)OC(=O)NC1CNNC1=O (configuration not stated) | i | 3% | -17% | 16% | i | 8%
C/C(=N\Nc1nc2ccccc2nc1C)c1ccccc1O | i | 0.092µM* | 0.13µM* | ? | i | -13%
CCN(c1ccc(OC)cc1)S(=O)(=O)c1nnc(NC(=O)c2ccccc2C)s1 | . | -28% | ? | . | . | .
Cc1ccccc1C(=O)Nc1nnc(-c2ccc(F)cc2)o1 | ? | 5.8µM* | 6.5µM* | ? | i | ?
C=C(C)[C@@H]1CC=C(CN2CCN(Cc3ccccc3)CC2)CC1 | i | ? | ? | -26% | i | -14%
COc1ccccc1NC(=O)N(Cc1ccc2c(c1)OCO2)Cc1nc2ccccc2c(=O)[nH]1 | i | 13µM* | 18µM* | 12% | i | 7%
O=C(CC[C@H]1O[C@@H](n2ccc(=O)[nH]c2=O)[C@H](O)[C@@H]1O)N[C@@H](Cc1ccccc1)C(=O)NCC1CCCCC1 | i | 1% | 7% | 12% | i | 29%
CCN(CC)CC(O)Cn1c(C)c(-c2ccccc2)c2cc([N+](=O)[O-])ccc21 (configuration not stated) | ? | 9.2µM* | 21µM* | ? | i | 21µM*
CCOc1ccc(NS(=O)(=O)c2ccc(-c3cnc(C4CC4)o3)cc2)cc1 | ? | 9.2µM* | ? | ? | 16µM* | ?
Cc1ccc(C23CC4CC(CC(C(=O)NC(C)C(=O)O)(C4)C2)C3)cc1 (configuration not stated) | i | -19% | -1% | 4% | i | 16%
Cn1cc(CN2CCCC(CO)(Cc3cccc(Cl)c3)C2)cn1 (configuration not stated) | i | ? | -21% | -7% | i | -6%
O=C(Cn1c(=O)n(Cc2ccco2)c(=O)c2ccccc21)Nc1ccc(Cl)cc1Cl | i | ? | ? | . | i | .
CCCCCOc1ccc(OC(=O)c2ccncc2)cc1 | i | 13µM* | 12µM* | ? | i | -13%
COCC(=O)N1CCC(Oc2ccc(C(=O)N3CCN(C)C[C@@H]3C(C)C)cc2)CC1 | i | -5% | 15% | -3% | i | 0%
Cc1ccc(S(=O)(=O)C(CNC(=O)c2ccc(F)c(F)c2)c2ccco2)cc1 (configuration not stated) | i | ? | 16µM* | . | i | .
CC(NC(=O)c1c(O)c2ccccc2n(C)c1=O)c1ccccc1 (configuration not stated) | ? | 18µM* | 23µM* | -7% | ? | -17%
COc1cccc(-c2nnc3n(Cc4ccc(C)cc4)c(=O)c4ccccc4n23)c1O | i | 26µM* | ? | . | i | .

Assay outcomes from PubChem.
